Assay results taken from PubChem BioAssay.
Activity calls are given as the source filed them.

Key:
[1] = target: Albumin (Bos taurus) (UniProt P02769); assay: bovine serum albumin binders on microarray, profiling panel, artefact control for SMM control protein annotation, biochemical, small-molecule microarray, Alexa647 label, 635/667 nm fluorescence (AID 1118); conditions: BSA-A647 binding, fluorescence 635 nm, higher = more signal;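 further: score merges 667 nm emission intensity and signal-to-noise per printed compound spot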
Albumin (Bos taurus), sequence (P02769 whole entry, looked up): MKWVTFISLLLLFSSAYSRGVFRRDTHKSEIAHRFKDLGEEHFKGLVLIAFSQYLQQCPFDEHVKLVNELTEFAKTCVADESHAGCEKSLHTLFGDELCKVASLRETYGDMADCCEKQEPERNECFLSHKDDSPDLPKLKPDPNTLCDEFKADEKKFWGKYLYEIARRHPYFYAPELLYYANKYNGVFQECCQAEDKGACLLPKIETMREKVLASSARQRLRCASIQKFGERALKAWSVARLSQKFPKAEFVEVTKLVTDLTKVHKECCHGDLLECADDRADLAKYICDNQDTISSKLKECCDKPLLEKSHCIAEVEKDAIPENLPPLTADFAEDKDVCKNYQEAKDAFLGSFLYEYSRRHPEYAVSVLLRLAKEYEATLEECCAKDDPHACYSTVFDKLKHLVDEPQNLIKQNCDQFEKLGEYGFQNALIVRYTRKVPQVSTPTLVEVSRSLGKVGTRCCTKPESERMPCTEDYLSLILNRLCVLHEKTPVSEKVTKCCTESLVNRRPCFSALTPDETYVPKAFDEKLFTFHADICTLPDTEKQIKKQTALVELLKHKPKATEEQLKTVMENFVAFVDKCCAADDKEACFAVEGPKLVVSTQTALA

[2] = small-molecule microarray binders of probe aXIP, primary screen, biochemical, NeuroSMM set, 635/667 nm fluorescence (AID 1119); conditions: higher = more signal, called active from +8 up or from −8 down;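 further: probe is the protein aXip251-270 applied at 1 µg/mL to compound-printed slides; binding of probe to printed compounds measured as 667 nm fluorescence plus signal to noise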
[3] = small-molecule binders of probe aNOTCH3, primary screen, biochemical, small-molecule microarray, 635/667 nm fluorescence (AID 1120); conditions: higher = more signal;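 further: probe is a biotin-tagged antibody raised against NOTCH3 rather than NOTCH3 protein; score merges spot fluorescence near 667 nm with spot signal to noise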
[4] = small-molecule binders of probe aNOTCH2, primary screen, biochemical, small-molecule microarray, 635/667 nm fluorescence (AID 1121); conditions: higher = more signal;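 further: score merges feature fluorescence read at 667 nm with its signal to noise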
[5] = target: Carbonic anhydrase 2 (Homo sapiens) (UniProt P00918); assay: CAII small-molecule binders, profiling panel, biochemical, small-molecule microarray, Alexa647-labelled CAII (AID 1122); conditions: CAII-A647 binding fluorescence, higher = more signal
[6] = COS7 lysate on small-molecule microarray, probe aHis, 635 nm (AID 1123); conditions: COS7 cell lysate, fluorescence, higher = more signal;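 further: z-score combines 667nm fluorescence intensity with signal-to-noise per printed compound spot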
[7] = compound binding in COS7 lysate, probe aLAP1, primary screen, cell lysate, small-molecule microarray (AID 1124); conditions: probe aLAP1, fluorescence, higher = more signal;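 further: lysate comes from COS7 cells expressing LAP1 and is applied at 0.3 µg/mL; score merges spot fluorescence near 667 nm with signal-to-noise over triplicate slides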
[8] = system: Sam68 (KHDRBS1); assay: Sam68 small-molecule binders, primary screen, biochemical, small-molecule microarray, 635 nm fluorescence (AID 1125); conditions: small-molecule microarray binding, higher = more signal;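 further: score merges 667 nm channel intensity with signal to noise over triplicate slides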
[9] = system: Chordin-like protein 2 (CHRDL2); assay: CHRDL2 small-molecule binders, primary screen, biochemical, small-molecule microarray, 635 nm fluorescence (AID 1126); conditions: small-molecule microarray binding, fluorescence 635 nm; higher = more signal;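 further: printed compound slides probed with Chrdl2 protein at 4 µg/mL for 1 h at 4 C; score merges 667 nm emission intensity with signal to noise over three replicate slides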
[10] = target: Concanavalin-A (Canavalia ensiformis) (UniProt P02866); assay: ConA small-molecule binders, primary screen, artefact control for SMM control protein annotation, biochemical, small-molecule microarray, Alexa647 label, 635 nm (AID 1127); conditions: ConA-A647 binding fluorescence, higher = more signal;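 further: z combines 667 nm emission intensity with signal-to-noise across three replicate slides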
Concanavalin-A (Canavalia ensiformis), sequence (P02866 whole entry, looked up): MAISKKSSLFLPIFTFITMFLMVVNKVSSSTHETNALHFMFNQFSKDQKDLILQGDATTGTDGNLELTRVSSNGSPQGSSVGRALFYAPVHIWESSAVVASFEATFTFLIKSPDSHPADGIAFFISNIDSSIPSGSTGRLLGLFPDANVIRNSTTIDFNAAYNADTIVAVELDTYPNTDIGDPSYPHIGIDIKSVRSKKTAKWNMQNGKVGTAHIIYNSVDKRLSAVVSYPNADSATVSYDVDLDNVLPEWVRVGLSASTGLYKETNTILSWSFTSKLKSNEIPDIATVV

| Structure (SMILES) | composite z-score [1] | composite Z-score [2] | composite z-score [3] | composite z-score [4] | composite z-score [5] | composite z-score [6] | composite z-score [7] | composite z-score [8] | composite z-score [9] | composite z-score [10] |
| --- | --- | --- | --- | --- | --- | --- | --- | --- | --- | --- |
| C=CCNC(=O)[C@H]1[C@@H]2C(=O)O[C@@H](c3ccccc3)[C@@H](c3ccccc3)N2[C@@H](c2ccc(OCCO)cc2)[C@]12C(=O)Nc1ccc(C#Cc3ccc(OC)cc3)cc12 | 0.404 | 0.637 (inactive) | 0.146 | 0.0805 | 0.386 | 2.34 | 0.315 | 1.3 | 0.581 | 1.18 |
| C=C(COC)/C(=C/C[C@@H](OC(C)=O)c1cccc(OCCO)c1)c1cnc2ccccc2c1 | 0.238 | -0.365 (inactive) | 0.0916 | -0.084 | 0.98 | 1.12 | 0.0842 | 0.965 | 1.42 | 0.877 |
| O=C(NCC(F)(F)F)[C@@H]1c2ccccc2C(=O)N(Cc2cc(C(F)(F)F)cc(C(F)(F)F)c2)[C@H]1c1ccc(CO)cc1 | 0.195 | -0.368 (inactive) | -0.154 | -0.0984 | 0.207 | 0.729 | 0.158 | 0.178 | 0.0632 | 0.209 |
| COCCOC(=O)N1C(=O)[C@@]2(c3cc(C#CCC(C(=O)OC)C(=O)OC)ccc31)[C@H](C(N)=O)[C@H]1C(=O)O[C@H](c3ccccc3)[C@H](c3ccccc3)N1[C@@H]2c1ccccc1OCCO | 0.653 | -0.145 (inactive) | -0.0565 | 0.201 | 0.593 | 0.882 | -0.155 | 1.32 | 1.1 | 1.15 |
| C=CCNC(=O)[C@@H]1[C@H]2C(=O)O[C@H](c3ccccc3)[C@H](c3ccccc3)N2[C@H](c2ccc(OCCO)cc2)[C@@]12C(=O)Nc1ccc(C#CC3=CCCCC3)cc12 | 0.806 | 0.653 (inactive) | 0.0493 | -0.145 | 0.512 | 1.33 | 0.402 | 1.3 | 0.0821 | 1.14 |
| O=C(O)C1=CC[C@H]2C(=O)N(c3ccccc3)C(=O)[C@@H]12 | 0.342 | 0.277 (inactive) | 0.21 | -0.0216 | 0.425 | 1.33 | 0.453 | 1.31 | -0.0125 | 1.02 |
| C=CCNC(=O)[C@H]1[C@@H]2C(=O)O[C@@H](c3ccccc3)[C@@H](c3ccccc3)N2[C@@H](c2ccc(O)cc2)[C@]12C(=O)N(C(=O)OCCOC)c1ccc(C#Cc3ccc(OC)cc3)cc12 | 0.451 | -0.0437 (inactive) | 0.0271 | -0.112 | 0.382 | 0.428 | 0.5 | 0.934 | -0.142 | 0.876 |
| CC[C@@H](O[Si](C#C[Si](C(C)C)(C(C)C)C(C)C)(C(C)C)C(C)C)c1cn(Cc2cccc(Cl)c2)nn1 | 0.0711 | -0.0359 (inactive) | -0.119 | -0.0495 | 0.226 | 0.233 | 0.773 | 1.04 | 0.451 | 0.68 |
| O=C1C2C=CC(C(O)c3ccccn3)N(Nc3ccc([N+](=O)[O-])cc3)C2C(=O)N1c1ccccc1 (stereo not given) | 0.89 | 0.0129 (inactive) | 0.0162 | 0.0215 | 0.592 | 0.438 | 1.85 | 0.102 | -0.421 | 1.13 |
| COc1ccc([Si](C)(C)[C@H]2[C@H](CC(=O)N3CCC[C@H]3CO)O[C@@]3(C(=O)N(C)c4c(Br)cc(C)cc43)[C@@H]2C)cc1 | 0.824 | 3.93 (inactive) | 0.189 | 0.503 | 0.81 | 2.52 | 0.548 | 1.3 | 1.38 | 1.19 |
| CN1C(=O)C2C=CC(C(O)c3ccc([N+](=O)[O-])cc3)N(Nc3ccccc3)C2C1=O (stereo not given) | 1.06 | -1.05 (inactive) | 0.315 | -0.0305 | 0.652 | 1.94 | 0.701 | 1.31 | 0.196 | 1.15 |
| CC1C2C(CCCO)=CC(C3C(=O)N(C)C(=O)C23)N1Cc1cccc(OC(F)(F)F)c1 (stereo not given) | 1 | -0.0186 (inactive) | 0.126 | 0.0083 | 0.854 | 2.43 | 0.267 | 1.29 | -0.262 | 0.96 |
| COc1ccc(CCNC(=O)[C@@H]2c3ccccc3C(=O)N(C(C)C)[C@H]2c2ccc(CO)cc2)cc1 | -1.09 | 1.13 (inactive) | -0.209 | -0.132 | 0.722 | 1.42 | -0.362 | -0.139 | -1.87 | -0.574 |
| COC(=O)c1c2oc(c1C(=O)OC)C(=O)N[C@H](Cc1ccccc1)Cn1cc(nn1)C1(CCCCC1)NC(=O)N[C@H](CO)CC2 | 0.264 | 0.605 (inactive) | -0.0113 | -0.15 | 0.765 | 0.856 | 0.474 | 0.0112 | -0.2 | -1.71 |
| [N-]=[N+]=NCc1ccccc1[C@H]1OC(c2ccc(OCCCO)cc2)=N[C@@]1(Cc1ccccc1N=[N+]=[N-])C(=O)N1CCOCC1 | 0.939 | 0.594 (inactive) | 0.0159 | -0.0895 | 0.676 | 2.57 | -0.14 | 1.3 | -0.596 | 1.14 |
| C=CC[C@H](O)c1ccc(O)c(F)c1 | -0.394 | 0.404 (inactive) | -0.849 | -0.157 | 0.828 | -0.268 | -0.0732 | -1.45 | -2.24 | -1.09 |
| COC(=O)C(CC#Cc1ccc2c(c1)[C@]1(C(=O)N2)[C@H](c2ccccc2OCCO)N2[C@H](c3ccccc3)[C@H](c3ccccc3)OC(=O)[C@H]2[C@@H]1C(=O)N1CCN(c2ncccn2)CC1)C(=O)OC | 0.706 | 0.156 (inactive) | 0.0052 | -0.132 | 0.23 | 1.18 | 0.309 | 1.31 | 1.1 | 1.11 |
| O=C1C2C=CC(C(O)C3CCCCC3)N(Nc3ccccc3F)C2C(=O)N1c1ccccc1 (stereo not given) | 0.97 | 0.485 (inactive) | 0.457 | 0.252 | 0.244 | 2.71 | 1 | 1.31 | 0.426 | 1.2 |
| CC(C)c1ccc(NN2C(C(O)C(C)c3ccccc3)C=CC3C(=O)N(c4ccccc4)C(=O)C32)cc1 (stereo not given) | 1.03 | 0.304 (inactive) | 0.578 | 0.589 | 0.749 | 3.34 | 0.952 | 1.28 | 0.306 | 1.17 |
| [N-]=[N+]=NCc1ccccc1C[C@@]1(C(N)=O)N=C(c2ccc(OCCCO)cc2)O[C@@H]1c1ccccc1N=[N+]=[N-] | 0.873 | -0.254 (inactive) | 0.0065 | 0.0368 | 0.63 | 2.8 | 0.197 | 0.816 | 0.0247 | 1.12 |
| CC(=O)NCCCC[C@@H]1NC(=O)[C@H]2C[C@@H](C(=O)O)[C@@H](c3cccc(OCCO)c3)N2C1=O | 0.757 | 0.446 (inactive) | 0.348 | -0.0644 | 0.415 | 1.05 | 1.32 | 1.29 | 1.11 | 0.587 |
| CC(=O)NCCCC[C@@H]1NC(=O)[C@H]2C[C@@H](C(=O)NCCCCCN)[C@@H](c3ccc(O)cc3)N2C1=O | 0.675 | 0.0898 (inactive) | -0.0677 | -0.0706 | 0.413 | 1.1 | -0.15 | 1.21 | 0.851 | 0.966 |
| Cc1ccc(S[C@]2(C(=O)NCc3ccccc3)CC(=O)N(Cc3ccccc3Cl)[C@@H]2c2ccc(CO)cc2)cc1 | -0.447 | -0.608 (inactive) | -0.511 | -0.149 | 0.762 | 0.397 | 0.197 | 0.472 | -0.78 | 0.439 |
| Cc1ccc(S[C@]2(C(=O)NC(C)C)CC(=O)N(Cc3ccccc3)[C@@H]2c2ccc(CO)cc2I)cc1 | -0.437 | -0.0142 (inactive) | -0.229 | -0.227 | 0.784 | 1.79 | 0.532 | 0.636 | -2.55 | -0.639 |
| C=C(C(=O)CC[C@@H](OC(=O)c1ccccc1-c1ccccc1C(=O)O)c1ccc(CO)o1)C(C)C | -0.41 | 0.0692 (inactive) | -0.0858 | -0.112 | 0.75 | 0.163 | 0.464 | 0.754 | 0.386 | 0.278 |
| COc1ccc([Si](C)(C)[C@@H]2[C@@H](CC(=O)N3CCC[C@H]3CO)O[C@]3(C(=O)N(Cc4cccc(N5C(=O)c6cccc7cccc5c67)c4)c4ccccc43)[C@H]2C)cc1 | 0.601 | 0.681 (inactive) | -0.0701 | -0.166 | 0.394 | 0.386 | 0.104 | 0.905 | 0.568 | 1.13 |
| COc1ccc([Si](C)(C)[C@H]2[C@H](CC(=O)N(CCO)Cc3ccccc3)O[C@@]3(C(=O)N(Cc4cccc(N5CCCCC5=O)c4)c4ccccc43)[C@@H]2C)cc1 | 0.124 | 1.12 (inactive) | 0.401 | -0.131 | 0.235 | 0.681 | 0.825 | 0.732 | 0.877 | 0.72 |
| Cc1ccc(S(=O)(=O)N2[C@@H](c3ccccc3)C(C(=O)O)=C[C@H]2C(C)(C)C)cc1 | 1 | 0.882 (inactive) | 0.178 | 0.0458 | 0.756 | 2.82 | 0.827 | 1.3 | -0.301 | 1.17 |
| CC(C)c1ccc(NN2C(C(O)C3CCCCC3)C=CC3C(=O)N(c4ccccc4)C(=O)C32)cc1 (stereo not given) | 0.98 | 0.637 (inactive) | 0.286 | 0.0836 | 0.632 | 1.78 | 0.948 | 1.31 | -0.261 | 1.14 |
| COc1ccc([Si](C)(C)[C@H]2[C@H](CCO)O[C@@]3(C(=O)N(Cc4ccccc4)c4ccc(NC(=O)[C@H](C)O)cc43)[C@@H]2C)cc1 | 0.639 | 0.393 (inactive) | 0.372 | -0.0274 | 0.48 | 2.28 | -0.298 | 0.463 | 0.0883 | 0.473 |
